Laboratory results: the supplement of paper PMC10849652
Of roughly 7,900 targets only a part is listed; those with a hit were picked by preference. About 0.6% of all pairs of compound and target were hits.

What was measured:
Assay in all cases: log2 fold change, soluble protein after heating vs DMSO (PISA); higher = thermal stabilisation; K562 cells, 10 uM, 30 min; active = over 0.2 and 3.5 SD of the protein, either way, in both replicates (recomputed)
[1] = compound: CS(=O)(=O)c1ccc(-c2cnc(N)c(C(=O)Nc3ccccc3)n2)cc1
Procedure, shortened: (§1)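 K562 cells at 2×10^6 cells/mL were treated for 30 min with 10 μM compound, and aliquots were heated for 3 min over 48°C-58°C before pooling. Extraction used PBS with 0.5% NP-40 at 4°C, and soluble protein was the supernatant after 21,000xg for 90 min, measured by TMTpro 16plex LC-MS/MS with channel sums equalised. Thermal stability values, relative to control samples and from duplicates, are log2 fold changes.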

[2] = compound: C[C@@H](Oc1cc(-c2cnn(C3CCNCC3)c2)cnc1N)c1c(Cl)ccc(F)c1Cl [crizotinib]
Procedure, shortened: as §1

[3] = compound: C[C@H](C1=CC=C(C=C1)C(=O)NC2=C3C=CNC3=NC=C2)N
Procedure, shortened: as §1

[4] = compound: C[C@H](Nc1ncnc2nc[nH]c12)c1cc2cccc(Cl)c2c(=O)n1-c1ccccc1 [duvelisib]
Procedure, shortened: as §1

[5] = compound: Cc1cc(Nc2cc(CN3CCOCC3)c3nc(C)c(Cc4ccc(Cl)cc4F)n3n2)n[nH]1 [gandotinib]
Procedure, shortened: as §1

[6] = compound: Cc1cc(Nc2cc(N3CCN(C)CC3)nc(Sc3ccc(NC(=O)C4CC4)cc3)n2)n[nH]1 [tozasertib]
Procedure, shortened: as §1

[7] = compound: Cc1cc(SCc2sc(-c3ccc(C(F)(F)F)cc3)nc2C)ccc1OCC(=O)O
Procedure, shortened: as §1

[8] = compound: Cc1ccc(-n2nc(C(C)(C)C)cc2NC(=O)Nc2ccc(OCCN3CCOCC3)c3ccccc23)cc1 [doramapimod]
Procedure, shortened: as §1

[9] = compound: Cc1ccc(NC(=O)c2ccc(CN3CC[C@H](N(C)C)C3)c(C(F)(F)F)c2)cc1Nc1nccc(-c2cncnc2)n1 [bafetinib]
Procedure, shortened: as §1

[10] = compound: Cc1cccc(CC(=O)N2CCc3c2ccc(-c2cn(C)c4ncnc(N)c24)c3F)n1
Procedure, shortened: as §1

[11] = compound: Cc1cn(-c2cc(NC(=O)c3ccc(C)c(Nc4nccc(-c5cccnc5)n4)c3)cc(C(F)(F)F)c2)cn1 [nilotinib]
Procedure, shortened: as §1

[12] = compound: Cc1nc(Nc2n[nH]c3c2CN(C(=O)N[C@H](CN(C)C)c2ccccc2)C3(C)C)c2sccc2n1
Procedure, shortened: as §1

[13] = compound: Cc1nc(Nc2ncc(C(=O)Nc3c(C)cccc3Cl)s2)cc(N2CCN(CCO)CC2)n1 [dasatinib]
Procedure, shortened: as §1

[14] = compound: Cc1ncc(-c2ccnc(Nc3ccc(S(C)(=O)=O)cc3)n2)n1C(C)C
Procedure, shortened: as §1

[15] = compound: Cn1cc(-c2ccc3c(c2)CCN3C(=O)Cc2cccc(C(F)(F)F)c2)c2c(N)ncnc21
Procedure, shortened: as §1

[16] = compound: FC(F)(F)c1ccc(/C=C/c2nc(COc3ccc(CCCCn4ccnn4)cc3)co2)cc1 [mubritinib]
Procedure, shortened: as §1

[17] = compound: Cc1ccc(C(=O)N(CCCN)[C@@H](c2nc3cc(Cl)ccc3c(=O)n2Cc2ccccc2)C(C)C)cc1 [ispinesib]
Procedure, shortened: as §1

[18] = compound: Cn1cc(-c2ccc3nnc(C(F)(F)c4ccc5ncccc5c4)n3n2)cn1
Procedure, shortened: as §1

[19] = compound: Cn1cncc1[C@@](N)(c1ccc(Cl)cc1)c1ccc2c(c1)c(-c1cccc(Cl)c1)cc(=O)n2C [tipifarnib]
Procedure, shortened: as §1

[20] = compound: C[C@@H]1COCCN1C2=NC(=NC(=C2)C3(CC3)S(=O)(=O)C)C4=C5C=CNC5=CC=C4
Procedure, shortened: as §1

Measured: log2 fold change

SCLT1 (UniProt Q96NL6)
Chain of UniProt Q96NL6 (Q96NL6 whole entry, looked up): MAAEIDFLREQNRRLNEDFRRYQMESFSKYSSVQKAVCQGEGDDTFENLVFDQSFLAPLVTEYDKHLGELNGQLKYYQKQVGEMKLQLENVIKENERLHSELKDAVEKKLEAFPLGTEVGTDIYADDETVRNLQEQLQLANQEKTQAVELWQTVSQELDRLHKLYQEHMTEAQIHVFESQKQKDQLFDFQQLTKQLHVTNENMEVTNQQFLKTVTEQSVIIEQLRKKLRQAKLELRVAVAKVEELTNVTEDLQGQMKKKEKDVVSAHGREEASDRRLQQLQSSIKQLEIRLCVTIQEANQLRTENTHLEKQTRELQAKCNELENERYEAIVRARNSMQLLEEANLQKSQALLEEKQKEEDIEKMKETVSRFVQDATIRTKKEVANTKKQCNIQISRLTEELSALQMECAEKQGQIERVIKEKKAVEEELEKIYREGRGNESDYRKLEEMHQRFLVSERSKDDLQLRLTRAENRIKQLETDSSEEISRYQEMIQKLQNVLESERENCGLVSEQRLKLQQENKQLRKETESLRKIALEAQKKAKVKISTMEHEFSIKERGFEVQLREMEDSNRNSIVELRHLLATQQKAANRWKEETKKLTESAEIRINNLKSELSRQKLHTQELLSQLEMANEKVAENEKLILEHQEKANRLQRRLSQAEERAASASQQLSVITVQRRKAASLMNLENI
inactive: [1] 0.148 | [2] 0.003 | [3] -0.081 | [4] 0.038 | [5] 0.149 | [6] -0.144 | [7] -0.028 | [8] 0.055 | [9] 0.087 | [10] -0.009 | [11] -0.099 | [12] -0.043 | [13] -0.052 | [14] 0.041 | [15] 0.191 | [16] 0.098

RCOR3 isoform 3 (UniProt Q9P2K3)
inactive: [1] -0.039 | [2] -0.117 | [3] -0.061 | [4] 0.105 | [5] -0.015 | [6] 0.091 | [7] 0.104 | [8] -0.047 | [17] -0.065 | [9] 0.023 | [10] 0.039 | [11] -0.019 | [12] 0.001 | [13] -0.09 | [14] -0.022 | [15] -0.056 | [18] 0.006 | [19] -0.119 | [16] 0.09

S100A10 (UniProt P60903)
Chain of UniProt P60903 (P60903 whole entry, looked up): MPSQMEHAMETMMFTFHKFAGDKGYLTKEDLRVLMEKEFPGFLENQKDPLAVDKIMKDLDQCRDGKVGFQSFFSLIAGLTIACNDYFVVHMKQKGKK
inactive: [1] -0.004 | [3] 0.063 | [5] 0.131 | [6] 0.057 | [9] -0.026 | [10] -0.035 | [11] 0.072 | [12] -0.057 | [14] -0.016 | [15] 0.146 | [19] 0.131

RAB3D (UniProt O95716)
Chain of UniProt O95716 (O95716 whole entry, looked up): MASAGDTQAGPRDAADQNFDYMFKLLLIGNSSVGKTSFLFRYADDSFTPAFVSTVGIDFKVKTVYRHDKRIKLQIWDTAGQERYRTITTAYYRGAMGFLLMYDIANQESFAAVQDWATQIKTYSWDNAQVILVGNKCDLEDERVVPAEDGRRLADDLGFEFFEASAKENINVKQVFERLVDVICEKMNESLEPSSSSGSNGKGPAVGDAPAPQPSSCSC
inactive: [3] -0.031 | [4] -0.106 | [5] 0.083 | [6] 0.021 | [7] -0.115 | [17] 0.2 | [9] -0.142 | [10] -0.052 | [11] 0.01 | [12] 0.066 | [13] 0.221 | [14] -0.116 | [15] 0.075 | [18] -0.201 | [19] 0.065 | [16] 0.285

RPS3A (UniProt D6R9B6)
inactive: [1] -0.014 | [4] -0.015 | [6] -0.134 | [7] 0.069 | [13] 0.155

SERINC1 (UniProt Q9NRX5)
Chain of UniProt Q9NRX5 (Q9NRX5 whole entry, looked up): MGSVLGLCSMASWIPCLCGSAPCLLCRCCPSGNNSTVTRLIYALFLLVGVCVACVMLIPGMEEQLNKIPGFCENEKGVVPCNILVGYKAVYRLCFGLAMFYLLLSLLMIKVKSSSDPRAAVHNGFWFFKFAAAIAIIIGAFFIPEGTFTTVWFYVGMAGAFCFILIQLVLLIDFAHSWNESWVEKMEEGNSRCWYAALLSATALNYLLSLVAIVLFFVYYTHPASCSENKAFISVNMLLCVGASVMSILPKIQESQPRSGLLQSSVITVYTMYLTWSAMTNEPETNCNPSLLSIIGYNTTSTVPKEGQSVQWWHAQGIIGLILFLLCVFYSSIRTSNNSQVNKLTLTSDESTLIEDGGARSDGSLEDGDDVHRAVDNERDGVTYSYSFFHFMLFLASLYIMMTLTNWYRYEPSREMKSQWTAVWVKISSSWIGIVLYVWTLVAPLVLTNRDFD
inactive: [1] 0.075 | [2] -0.197 | [20] 0.037 | [4] 0.03 | [6] 0.125 | [7] -0.016 | [8] 0.068 | [17] -0.048 | [9] -0.135 | [11] 0.121 | [12] 0.081 | [13] -0.034 | [14] -0.064 | [18] 0.054 | [19] -0.112 | [16] 0.057

RPS6KA5 (UniProt O75582)
Chain of UniProt O75582 (O75582 whole entry, looked up): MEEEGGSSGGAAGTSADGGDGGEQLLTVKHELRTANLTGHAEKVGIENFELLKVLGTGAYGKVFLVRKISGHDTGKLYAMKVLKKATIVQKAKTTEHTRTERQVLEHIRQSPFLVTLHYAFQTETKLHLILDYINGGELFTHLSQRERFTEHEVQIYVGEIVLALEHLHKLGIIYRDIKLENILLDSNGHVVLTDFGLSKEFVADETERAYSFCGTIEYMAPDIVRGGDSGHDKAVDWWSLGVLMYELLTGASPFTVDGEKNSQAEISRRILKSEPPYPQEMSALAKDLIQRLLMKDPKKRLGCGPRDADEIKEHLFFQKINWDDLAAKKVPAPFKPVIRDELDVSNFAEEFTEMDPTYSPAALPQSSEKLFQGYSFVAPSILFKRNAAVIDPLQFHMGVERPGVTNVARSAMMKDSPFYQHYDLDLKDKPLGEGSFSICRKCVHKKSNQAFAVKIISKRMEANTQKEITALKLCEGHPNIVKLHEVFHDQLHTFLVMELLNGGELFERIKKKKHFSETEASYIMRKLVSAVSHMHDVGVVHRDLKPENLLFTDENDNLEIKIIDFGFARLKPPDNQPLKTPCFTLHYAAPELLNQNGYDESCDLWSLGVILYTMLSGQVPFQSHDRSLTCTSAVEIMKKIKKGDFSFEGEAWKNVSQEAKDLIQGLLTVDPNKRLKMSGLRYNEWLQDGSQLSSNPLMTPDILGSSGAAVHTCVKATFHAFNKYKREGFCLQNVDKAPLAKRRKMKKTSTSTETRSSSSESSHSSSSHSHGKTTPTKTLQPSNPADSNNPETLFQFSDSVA
inactive: [2] -0.393 | [20] 0.045 | [8] -0.016 | [17] 0.018 | [18] -0.098 | [19] -0.07 | [16] -0.171

SH3PXD2B (UniProt A1X283)
Chain of UniProt A1X283 (A1X283 whole entry, looked up): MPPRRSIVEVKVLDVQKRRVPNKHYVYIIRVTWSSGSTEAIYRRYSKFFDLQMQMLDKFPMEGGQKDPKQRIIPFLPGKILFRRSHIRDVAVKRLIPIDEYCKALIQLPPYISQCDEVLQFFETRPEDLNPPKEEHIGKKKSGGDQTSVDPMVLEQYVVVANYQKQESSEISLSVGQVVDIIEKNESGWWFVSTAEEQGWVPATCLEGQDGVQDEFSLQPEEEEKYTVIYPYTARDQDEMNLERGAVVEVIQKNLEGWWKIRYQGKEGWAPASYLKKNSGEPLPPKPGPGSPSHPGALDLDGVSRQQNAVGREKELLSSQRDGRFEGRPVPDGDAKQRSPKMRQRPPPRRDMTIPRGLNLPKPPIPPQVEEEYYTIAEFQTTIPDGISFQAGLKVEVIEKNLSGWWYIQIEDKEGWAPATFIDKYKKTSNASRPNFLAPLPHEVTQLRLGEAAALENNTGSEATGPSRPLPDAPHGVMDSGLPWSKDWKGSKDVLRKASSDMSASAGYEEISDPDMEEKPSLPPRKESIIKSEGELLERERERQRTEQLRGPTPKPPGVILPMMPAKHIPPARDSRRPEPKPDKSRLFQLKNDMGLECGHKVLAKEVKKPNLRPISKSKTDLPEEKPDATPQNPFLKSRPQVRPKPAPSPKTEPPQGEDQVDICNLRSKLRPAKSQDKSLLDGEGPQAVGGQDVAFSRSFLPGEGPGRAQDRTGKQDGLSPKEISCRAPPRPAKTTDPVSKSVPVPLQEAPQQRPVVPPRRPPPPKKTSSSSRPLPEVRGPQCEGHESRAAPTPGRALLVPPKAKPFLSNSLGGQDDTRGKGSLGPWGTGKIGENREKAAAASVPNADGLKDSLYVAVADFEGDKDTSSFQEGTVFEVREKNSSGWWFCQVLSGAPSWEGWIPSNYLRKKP
inactive: [1] 0.002 | [20] 0.246 | [3] 0.055 | [5] 0.077 | [6] -0.1 | [10] -0.058 | [11] -0.124 | [12] 0.129 | [14] -0.152 | [15] 0.024 | [16] 0
active: [9] -0.954
